Screening results deposited in PubChem by several laboratories.
Compounds with a hit are over-represented: about 27% of the library has one in this group of screens.
CYP2C9 inh – blocks human cytochrome P450 2C9. P11712. CYP2C9 Supersomes, luciferin-H conversion, luminescence. inhibition, % at 5 µM. actives 20% (n = 96,000). AID 777;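 active = blocking of liver enzyme CYP2C9 beyond about 50% at 5 µM, limit read from the data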
sEH inhibitor – inhibitors of human soluble epoxide hydrolase; inhibition, % at 2 µM; AID 707; P34913; recombinant human sEH enzymatic activity assay; actives 0.34% (n = 91,000); in the data active = inhibition above about 80%
Target sequence (P34913 whole entry, looked up): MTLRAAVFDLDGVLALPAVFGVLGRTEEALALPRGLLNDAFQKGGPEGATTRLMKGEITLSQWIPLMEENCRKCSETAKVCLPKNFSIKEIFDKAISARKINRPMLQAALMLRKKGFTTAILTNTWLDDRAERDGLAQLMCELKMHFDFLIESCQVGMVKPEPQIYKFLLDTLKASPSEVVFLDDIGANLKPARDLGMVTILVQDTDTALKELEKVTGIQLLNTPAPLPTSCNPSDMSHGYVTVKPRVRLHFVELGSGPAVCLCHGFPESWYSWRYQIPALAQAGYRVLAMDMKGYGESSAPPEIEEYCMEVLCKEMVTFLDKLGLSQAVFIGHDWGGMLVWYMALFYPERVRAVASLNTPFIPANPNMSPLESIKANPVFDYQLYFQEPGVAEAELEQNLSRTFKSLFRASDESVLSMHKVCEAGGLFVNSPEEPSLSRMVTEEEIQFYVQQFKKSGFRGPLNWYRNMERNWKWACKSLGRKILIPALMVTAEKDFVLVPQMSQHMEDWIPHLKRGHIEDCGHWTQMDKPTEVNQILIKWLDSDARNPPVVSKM
CYP2C9 act – CYP2C9 (human) activation; recombinant CYP2C9, luciferin-H conversion, luminescence; hits give high values; factor 1 = untreated enzyme, 0 = blocked; P11712; activation factor at 5 µM; actives 1.4% (n = 96,000);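 active = activation factor of 2 or more for CYP2C9 at a 5 µM dose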
CYP2C19 inhib – blocks human cytochrome P450 2C19; CYP2C19 Supersomes, luciferin-H EGE luminescence, 30 min; inhibition, % at 5 µM; actives 21% (n = 96,000); AID 778;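 active = CYP2C19 inhibition above a set limit at 5 µM in the primary screen, cut at about 50% in these data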
CYP2C19 act – activators of human cytochrome P450 2C19. recombinant CYP2C19, luciferin-H EGE luminescence; hits give high values; 0 = fully inhibited enzyme, 1 = untreated enzyme. activation factor at 5 µM. 96,000 tested, under 10 active;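 active = activation factor of at least 2 at 5 µM in the primary screen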
sEH activator – increases human soluble epoxide hydrolase activity; purified human sEH enzymatic activity, activator screen; activation, % at 2 µM; actives 0.04% (n = 91,000); in the data active = activation above about 37%
Each line names hits and unclear results; the compound was inactive in the other large screens.

O=C(CCOc1ccccc1)NCC(c1ccco1)N1CCCCC1 (stereo not drawn)	CYP2C19 inhib 65.8
Cc1c(C(=O)NCCc2ccccc2)oc2ccc(S(=O)(=O)N3CCC4(CC3)OCCO4)cc12	CYP2C9 inh 86.7, CYP2C19 inhib 62.6
NC(=O)CSc1nnc(-c2cccnc2)n1Cc1ccccc1	none (no result: CYP2C9 inh, CYP2C9 act, CYP2C19 inhib, CYP2C19 act)
O=c1oc2ccccc2n1CCCCCn1c(=O)oc2ccccc21	CYP2C19 inhib 84
COc1ccc(S(=O)(=O)N[C@@H](Cc2ccc(Cl)cc2)C(=O)N2CC[C@@]3(O)CCCC[C@H]3C2)cc1	none
CCOC(=O)CCNCC1COc2ccccc2O1 (stereo not drawn)	CYP2C19 inhib 75
CCOC(=O)c1cnc2c(C(=O)OC)cccc2c1NCc1ccco1	CYP2C9 inh 54
C/C(=N/NC(=O)Cc1cccc2ccccc12)c1cccs1	CYP2C19 inhib 76
COC(=O)CC(=O)CSc1nc2c(cc1C#N)CCCCC2	CYP2C9 inh 76.2, CYP2C19 inhib 62.1
Cc1cc(NC(=O)COC(=O)CCC(=O)c2ccc(F)cc2)no1	none
COc1cccc(NC(=O)c2cc(-c3cccnc3)nc3c(Cl)cccc23)c1	CYP2C9 inh 77
COc1cc(CCC(=O)Nc2cc(Cl)ccc2N2CCN(C)CC2)cc(OC)c1OC	CYP2C19 inhib 64
O=C(NCc1ccc(F)cc1)c1cc2sccc2n1Cc1ccc(F)cc1	none (no result: CYP2C9 inh, CYP2C9 act, CYP2C19 inhib, CYP2C19 act)
CCC(O)c1cc2c(cc1NC(=O)c1ccc(C)cc1)OCCO2 (stereo not drawn)	CYP2C9 inh 76.5, CYP2C19 inhib 63.8
Cc1cc(C)c(N=C2CCCN2Cc2ccccc2)c(C#N)c1	none (no result: CYP2C9 inh, CYP2C9 act, CYP2C19 inhib, CYP2C19 act)
CCOC(=O)C1=C(C)NC(SCc2cc(=O)[nH][nH]2)=C(C#N)C1c1cccs1 (stereo not drawn)	CYP2C9 inh 78.7, CYP2C19 inhib 90.3
CCN1CCCC1CNC(=O)C(=O)Nc1ccc(OC)cc1 (stereo not drawn)	none
COc1ccc(N2CCN(C(=O)c3ccc4c(c3)OCO4)CC2)cc1	none
O=C(O)c1ccc(-c2cccc(Cl)c2)o1	none (no result: CYP2C9 inh, CYP2C9 act, CYP2C19 inhib, CYP2C19 act)
CC(C)(C)SCCNC(=O)c1ccccc1	CYP2C19 inhib 62.4
COc1ccc(C(CNC(=O)CCOc2ccccc2)N(C)C)cc1 (stereo not drawn)	CYP2C19 inhib 54.9
CCCCN1C2CCCC1CC(NC(=O)C1CCCCC1)C2 (stereo not drawn)	none (no result: CYP2C9 inh, CYP2C9 act, CYP2C19 inhib, CYP2C19 act)
COCCCNC(=O)C1CCC(=O)N1Cc1ccccc1Cl (stereo not drawn)	none
CCOC(=O)c1c(C)nc(-c2ccccc2)nc1NC(C)=O	none
COc1cc2c(cc1NC(=O)/C=C/c1ccccc1)oc1ccccc12	CYP2C9 inh 78
CC(C)CCOP(=O)(c1ccc(N(C)C)cc1)C(O)c1ccccn1 (stereo not drawn)	CYP2C19 inhib 80.3
Cc1ccc(Cc2c(C)nc3nc(SCC(=O)NCc4ccco4)nn3c2C)cc1	CYP2C9 inh 55.9
O=C(OCC(=O)N1CCCCC1)c1cc2ccccc2cc1O	CYP2C19 inhib 75.9
COc1nc(C)ccc1-c1noc(-c2ccccn2)n1	none
Cc1ccc(NC(=O)C2CCCN(S(=O)(=O)c3c(C)noc3C)C2)cc1F (stereo not drawn)	none
Cn1cnnc1SC1CCCCC1NS(=O)(=O)c1ccccc1 (stereo not drawn)	none
